For part of these data: Potency and affinity values are given separately.
Key:
Parameters in all cases: scale not given: direction of the effect not stated beside the values
[1] = target: Protein translocase subunit SecA (Escherichia coli (strain K12)) (UniProt P10408); experiment: Assay to Identify E. coli SecA ATPase Inhibitors; type: functional; conditions: 30 µM
[2] = target: T1, Ubiquitin-activating enzyme e1, putative (Leishmania donovani (strain BPK282A1)) (UniProt E9BSI1); experiment: Leishmania donovani Ubiquitin Activating Enzyme (LdE1); type: functional; conditions: 30 µM
T1 sequence (whole entry): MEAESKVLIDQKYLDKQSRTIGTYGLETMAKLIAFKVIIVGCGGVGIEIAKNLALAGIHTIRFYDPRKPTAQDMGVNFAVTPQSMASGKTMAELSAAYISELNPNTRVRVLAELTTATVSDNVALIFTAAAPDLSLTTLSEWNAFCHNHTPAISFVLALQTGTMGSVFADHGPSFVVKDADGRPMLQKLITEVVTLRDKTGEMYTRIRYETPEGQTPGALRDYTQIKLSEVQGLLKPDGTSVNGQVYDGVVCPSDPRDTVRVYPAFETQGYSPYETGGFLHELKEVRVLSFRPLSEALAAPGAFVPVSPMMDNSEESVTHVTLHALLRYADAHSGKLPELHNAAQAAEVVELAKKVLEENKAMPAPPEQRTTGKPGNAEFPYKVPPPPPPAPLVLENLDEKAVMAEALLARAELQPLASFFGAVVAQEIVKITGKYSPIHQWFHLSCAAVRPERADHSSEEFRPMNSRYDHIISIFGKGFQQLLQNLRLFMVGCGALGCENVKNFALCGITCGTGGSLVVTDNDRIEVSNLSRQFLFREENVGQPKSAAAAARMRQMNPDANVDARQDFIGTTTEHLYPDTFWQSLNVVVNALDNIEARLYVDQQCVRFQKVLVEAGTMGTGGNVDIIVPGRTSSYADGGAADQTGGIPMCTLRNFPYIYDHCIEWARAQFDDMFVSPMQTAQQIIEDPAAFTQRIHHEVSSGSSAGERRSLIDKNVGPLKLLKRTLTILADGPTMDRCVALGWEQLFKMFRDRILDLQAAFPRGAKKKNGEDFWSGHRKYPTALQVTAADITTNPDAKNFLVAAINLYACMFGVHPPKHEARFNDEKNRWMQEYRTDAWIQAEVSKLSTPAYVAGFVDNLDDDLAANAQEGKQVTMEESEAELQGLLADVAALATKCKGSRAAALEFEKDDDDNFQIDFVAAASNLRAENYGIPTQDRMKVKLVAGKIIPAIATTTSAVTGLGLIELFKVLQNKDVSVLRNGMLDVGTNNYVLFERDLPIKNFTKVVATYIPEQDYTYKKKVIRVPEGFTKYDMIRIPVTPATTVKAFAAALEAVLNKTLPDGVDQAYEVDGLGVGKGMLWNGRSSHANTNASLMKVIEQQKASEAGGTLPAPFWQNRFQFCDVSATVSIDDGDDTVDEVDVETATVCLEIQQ

[3] = target: AMP-activated protein kinase, AMPK (Homo sapiens) (UniProt P54646+O43741+P54619+Q9UGJ0+Q9Y478+Q13131+Q9UGI9); experiment: AMP-dependent Kinase enzyme assay. An in vitro enzyme assay that detects ADP turnover that is directly proportional to AMPK activity. This uses naive AMPK that is activated during the assay with MK-8722; type: functional; conditions: 30 µM
[4] = target: Sialic acid-binding Ig-like lectin 9 (Homo sapiens) (UniProt Q9Y336); experiment: Hs-Siglec9 ALPHAscreen SOP 20170721; conditions: 10 µM
[5] = tested on: Trypanosoma cruzi; experiment: Trypanosoma cruzi phosphomannomutase and mannose-1-phosphate guanylyltransferase assay; type: functional; conditions: 10 µM
[6] = target: T2, Arginase-2, mitochondrial (Homo sapiens) (UniProt P78540); experiment: in vitro enzyme assay to detect the production of urea directly proportional to the activity of Arginase II; type: functional; conditions: 33.3 µM; also: in the data most compounds retested in dose-response had high values
T2 sequence (whole entry): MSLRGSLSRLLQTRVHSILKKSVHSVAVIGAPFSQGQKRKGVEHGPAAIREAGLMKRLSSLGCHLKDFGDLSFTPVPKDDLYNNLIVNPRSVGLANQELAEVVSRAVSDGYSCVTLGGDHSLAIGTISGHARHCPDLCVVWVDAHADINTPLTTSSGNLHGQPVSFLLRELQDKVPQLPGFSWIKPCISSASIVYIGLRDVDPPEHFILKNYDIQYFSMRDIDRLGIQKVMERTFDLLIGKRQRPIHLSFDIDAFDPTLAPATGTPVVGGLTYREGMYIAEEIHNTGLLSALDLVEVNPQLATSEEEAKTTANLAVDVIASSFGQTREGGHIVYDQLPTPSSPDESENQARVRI

[7] = target: T3, Proteasome subunit beta (Trypanosoma cruzi) (UniProt O96673); experiment: Trypanosoma cruzi proteasome chymotrypsin-like activity (TcProtChymo) assay.; also: in the data most compounds retested in dose-response had high values; type: functional; conditions: 9.37 µM
T3 sequence (whole entry): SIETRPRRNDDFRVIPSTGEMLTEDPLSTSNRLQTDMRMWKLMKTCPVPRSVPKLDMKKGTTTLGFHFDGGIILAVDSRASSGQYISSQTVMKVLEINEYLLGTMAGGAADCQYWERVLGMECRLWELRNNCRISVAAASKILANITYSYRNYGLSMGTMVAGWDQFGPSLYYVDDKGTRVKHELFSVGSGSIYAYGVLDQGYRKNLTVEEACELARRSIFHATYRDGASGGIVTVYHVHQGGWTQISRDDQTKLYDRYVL

[8] = species: Homo sapiens; experiment: To identify inhibition of the IFN signalling (Jak-Stat) pathway via expression of an eGFP reporter gene under the control of an IFN-stimulated response element (ISRE) containing MxA promoter.; type: functional; conditions: 30 µM
[9] = target: T4, Tyrosyl-tRNA synthetase, putative (Trypanosoma cruzi (strain CL Brener)) (UniProt Q4DSP6); experiment: Trypanosoma cruzi tyrosyl tRNA synthetase (TcYRS) _High Tyrosine SOP; type: functional; conditions: 30 µM; also: in the data most compounds retested in dose-response had high values
T4 sequence (whole entry): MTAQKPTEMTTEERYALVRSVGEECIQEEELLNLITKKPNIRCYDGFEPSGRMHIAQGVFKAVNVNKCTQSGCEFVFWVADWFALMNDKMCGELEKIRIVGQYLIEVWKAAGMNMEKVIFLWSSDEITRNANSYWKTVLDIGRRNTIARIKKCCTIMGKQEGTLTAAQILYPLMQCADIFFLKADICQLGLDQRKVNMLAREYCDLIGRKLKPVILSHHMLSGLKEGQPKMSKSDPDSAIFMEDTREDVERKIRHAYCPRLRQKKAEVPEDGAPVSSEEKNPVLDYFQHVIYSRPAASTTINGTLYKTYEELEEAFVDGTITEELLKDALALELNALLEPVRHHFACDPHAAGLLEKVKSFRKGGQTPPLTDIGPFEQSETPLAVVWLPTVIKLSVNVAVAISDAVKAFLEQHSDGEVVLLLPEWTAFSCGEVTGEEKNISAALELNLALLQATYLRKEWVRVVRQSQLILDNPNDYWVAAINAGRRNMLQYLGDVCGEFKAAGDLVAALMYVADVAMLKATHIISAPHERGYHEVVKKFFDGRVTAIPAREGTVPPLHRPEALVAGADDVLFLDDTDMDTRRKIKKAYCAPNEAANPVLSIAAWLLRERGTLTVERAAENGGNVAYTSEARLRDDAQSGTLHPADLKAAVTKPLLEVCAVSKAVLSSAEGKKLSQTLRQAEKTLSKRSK

[10] = target: T4, Tyrosyl-tRNA synthetase, putative (Trypanosoma cruzi (strain CL Brener)); experiment: Trypanosoma cruzi tyrosyl tRNA synthetase (TcYRS) SOP; type: functional; conditions: 30 µM
[11] = target: Chromo domain-containing protein 1 (Saccharomyces cerevisiae (strain ATCC 204508 / S288c) (Baker's yeast)) (UniProt P32657); experiment: ScCHD-1 Enzyme Inhibition Assay; type: functional; conditions: 30 µM; also: in the data most compounds retested in dose-response had high values
Chain of Chromo domain-containing protein 1 (Saccharomyces cerevisiae (strain ATCC 204508 / S288c) (Baker's yeast)) (P32657 whole entry, the tested form may be a part): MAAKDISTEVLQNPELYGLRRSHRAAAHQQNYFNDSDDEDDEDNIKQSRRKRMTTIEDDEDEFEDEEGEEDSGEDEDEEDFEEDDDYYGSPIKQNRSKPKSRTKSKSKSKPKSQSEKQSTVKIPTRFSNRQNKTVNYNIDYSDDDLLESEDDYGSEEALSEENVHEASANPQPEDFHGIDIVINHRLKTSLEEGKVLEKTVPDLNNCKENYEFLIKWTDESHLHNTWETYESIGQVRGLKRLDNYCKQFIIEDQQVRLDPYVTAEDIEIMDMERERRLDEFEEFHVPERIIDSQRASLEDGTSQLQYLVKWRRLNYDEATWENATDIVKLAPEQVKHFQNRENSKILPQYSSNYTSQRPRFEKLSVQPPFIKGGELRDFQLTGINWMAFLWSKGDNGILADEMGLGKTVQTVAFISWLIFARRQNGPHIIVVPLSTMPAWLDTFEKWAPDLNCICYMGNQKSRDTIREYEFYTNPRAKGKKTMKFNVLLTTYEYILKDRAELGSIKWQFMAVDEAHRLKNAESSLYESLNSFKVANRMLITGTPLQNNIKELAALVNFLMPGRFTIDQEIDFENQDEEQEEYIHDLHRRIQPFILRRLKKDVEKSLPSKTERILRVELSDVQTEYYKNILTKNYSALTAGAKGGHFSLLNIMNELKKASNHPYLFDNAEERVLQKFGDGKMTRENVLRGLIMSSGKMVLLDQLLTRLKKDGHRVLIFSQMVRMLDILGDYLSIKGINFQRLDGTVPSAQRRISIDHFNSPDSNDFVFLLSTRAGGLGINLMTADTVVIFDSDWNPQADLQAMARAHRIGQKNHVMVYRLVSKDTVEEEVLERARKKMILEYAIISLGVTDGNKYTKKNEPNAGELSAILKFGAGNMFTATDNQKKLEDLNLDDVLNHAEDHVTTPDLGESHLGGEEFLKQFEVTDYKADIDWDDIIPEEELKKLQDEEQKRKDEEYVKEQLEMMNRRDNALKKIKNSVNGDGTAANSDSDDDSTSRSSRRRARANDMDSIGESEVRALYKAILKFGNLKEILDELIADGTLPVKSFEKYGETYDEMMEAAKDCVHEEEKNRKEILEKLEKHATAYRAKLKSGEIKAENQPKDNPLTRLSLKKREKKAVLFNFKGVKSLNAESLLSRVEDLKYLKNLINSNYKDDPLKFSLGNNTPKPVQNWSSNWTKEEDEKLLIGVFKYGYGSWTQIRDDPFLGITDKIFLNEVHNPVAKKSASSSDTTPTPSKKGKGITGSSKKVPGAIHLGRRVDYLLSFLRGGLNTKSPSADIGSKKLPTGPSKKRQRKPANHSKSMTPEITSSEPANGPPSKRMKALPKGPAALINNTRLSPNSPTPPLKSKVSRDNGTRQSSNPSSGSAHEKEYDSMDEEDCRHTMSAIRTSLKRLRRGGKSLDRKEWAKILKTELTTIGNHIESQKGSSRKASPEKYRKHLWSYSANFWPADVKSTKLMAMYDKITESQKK

Chain of Protein translocase subunit SecA (Escherichia coli (strain K12)) (P10408 whole entry): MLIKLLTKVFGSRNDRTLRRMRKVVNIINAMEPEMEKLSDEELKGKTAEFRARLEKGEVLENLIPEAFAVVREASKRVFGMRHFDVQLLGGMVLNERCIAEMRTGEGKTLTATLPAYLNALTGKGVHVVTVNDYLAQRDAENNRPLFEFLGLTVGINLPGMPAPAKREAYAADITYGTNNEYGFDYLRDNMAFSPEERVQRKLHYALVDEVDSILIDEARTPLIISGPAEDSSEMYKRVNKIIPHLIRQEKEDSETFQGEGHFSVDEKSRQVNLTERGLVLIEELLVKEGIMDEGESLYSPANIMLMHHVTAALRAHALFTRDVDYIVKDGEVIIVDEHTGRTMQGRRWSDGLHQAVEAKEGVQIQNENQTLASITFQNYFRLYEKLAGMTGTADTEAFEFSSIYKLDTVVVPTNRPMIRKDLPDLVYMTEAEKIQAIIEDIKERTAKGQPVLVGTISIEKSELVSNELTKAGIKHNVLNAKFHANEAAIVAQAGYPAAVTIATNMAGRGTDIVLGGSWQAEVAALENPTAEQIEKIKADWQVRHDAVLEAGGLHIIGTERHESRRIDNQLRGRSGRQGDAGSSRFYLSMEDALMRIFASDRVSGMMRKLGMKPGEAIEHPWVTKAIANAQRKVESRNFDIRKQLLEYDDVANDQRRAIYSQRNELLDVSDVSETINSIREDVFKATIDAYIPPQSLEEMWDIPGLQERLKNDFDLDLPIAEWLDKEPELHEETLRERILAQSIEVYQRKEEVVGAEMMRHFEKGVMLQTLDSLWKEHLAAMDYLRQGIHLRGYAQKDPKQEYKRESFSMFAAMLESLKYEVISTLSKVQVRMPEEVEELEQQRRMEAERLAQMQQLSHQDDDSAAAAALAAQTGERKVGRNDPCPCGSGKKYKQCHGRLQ
Chain of Sialic acid-binding Ig-like lectin 9 (Homo sapiens) (Q9Y336 whole entry): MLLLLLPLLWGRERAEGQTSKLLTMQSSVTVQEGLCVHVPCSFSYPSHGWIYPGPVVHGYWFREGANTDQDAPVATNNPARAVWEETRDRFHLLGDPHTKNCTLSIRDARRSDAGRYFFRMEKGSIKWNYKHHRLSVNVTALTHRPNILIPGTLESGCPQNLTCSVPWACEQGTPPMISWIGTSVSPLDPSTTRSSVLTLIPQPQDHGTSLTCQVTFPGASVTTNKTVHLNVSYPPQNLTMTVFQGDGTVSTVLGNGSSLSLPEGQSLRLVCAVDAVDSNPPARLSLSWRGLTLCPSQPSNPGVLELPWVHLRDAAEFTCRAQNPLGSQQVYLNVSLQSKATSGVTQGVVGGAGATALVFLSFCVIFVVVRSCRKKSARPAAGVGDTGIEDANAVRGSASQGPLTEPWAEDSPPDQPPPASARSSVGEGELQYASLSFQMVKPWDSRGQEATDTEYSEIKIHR

| Compound | Percent Effect [1] | Percent Effect [2] | Percent Effect [3] | Percent Effect [4] | Percent Effect [5] | Percent Effect [6] | Percent Effect [7] | Percent Effect [8] | Percent Effect [9] | Percent Effect [10] | Percent Effect [11] |
| --- | --- | --- | --- | --- | --- | --- | --- | --- | --- | --- | --- |
| COCCCN1CCC(NC(=O)C(C)C)CC1 | -6.61% | -2.74% | -0.488% | -2.06% | -5.16% | -2% | 6.76% | 24.5% | 0% | -1.24% | -2.64% |
| Cc1csc(NC(=O)CN(C)CC2CCCN2c2cccnn2)n1 (stereo unspecified) | -4.27% | 0% | -8.12% | 2.96% | -6.05% | 5.42% | 15.5% | 9.4% | 11.9% | 8.54% | -4.21% |
| Cc1cc(CN(C)C2CCCN(c3cccnn3)C2)on1 (stereo unspecified) | -4.98% | -2.67% | -10.6% | -0.639% | 4.19% | 1.56% | 16.2% | -1.53% | 11.5% | 13.6% | -1.67% |
| Cc1nn(C)cc1CNC(=O)c1cn(CCC2CCCCN2)nn1 (stereo unspecified) | -3.59% | 2.67% | -4.65% | 9.99% | 9.64% | -1.04% | 20.9% | -18.7% | 6.01% | 16.1% | -3.7% |
| CCc1ncnc2c1CCN(C(=O)Cc1ccccn1)CC2 | -1.33% | 4% | -1.05% | 1.52% | -0.786% | -9.33% | 11.8% | 12.9% | 1.06% | -5.13% | -2.69% |
| CN(C)C(=O)N1CCN(Cc2cnn(C)c2)CC2(CNC(=O)C2)C1 (stereo unspecified) | -2.48% | 0% | 2.36% | 11.3% | -3.03% | -2.87% | 17% | 3.58% | 4.32% | 2.56% | 3.46% |
| O=C1CC(c2ccccc2)c2snc(C(=O)O)c2N1 (stereo unspecified) | -3.07% | 6.67% | -2.59% | -2.64% | 2.95% | 20.9% | 29.4% | 1.29% | 3.17% | 7.69% | -12% |
| Cn1c(CN2CCOC(c3nc(C(C)(C)C)n[nH]3)C2)nnc1C1CC1 (stereo unspecified) | -7.68% | -26% | -4.74% | -20.2% | 7.35% | -8.63% | 4.93% | -6.09% | 3.81% | 18.8% | -22.6% |
| O=C(NC1(c2nnn(Cc3ccncc3)n2)CCCC1)c1ccccc1 | -6.65% | 2.67% | -7.02% | 6.6% | 1.85% | 0.521% | -25.6% | -24.1% | 7.1% | 16.1% | -2.08% |
| OCCN1CCN(Cc2coc(-c3ccc(Cl)cc3)n2)CC1 | -2.69% | -2.6% | 3.9% | 4.43% | 3% | 4.27% | 1.35% | -6.89% | 0% | 7.32% | -3.24% |
| CC(=O)N(Cc1ncc(C)o1)C1CCN(Cc2cccc(C#N)c2)C1 (stereo unspecified) | -5.59% | 5.41% | -3.95% | 9.41% | -2.44% | -1.74% | 5.24% | 5.84% | 0% | 1.24% | -0.172% |
| Cc1nnc2n1CCN(C(=O)c1cn(-c3ccccc3Cl)nn1)C2 | -5.44% | 8.22% | -1.29% | 1.29% | 0.992% | -2.79% | 6.25% | 0.99% | 7.29% | 16.1% | -2.71% |
| O=C(Nc1cccnc1)[C@H]1C[C@@H]2CCN(c3nncs3)C[C@H]2O1 | -0.711% | 5.41% | -5.74% | -1.47% | 2.54% | -2.08% | 10.4% | 4.24% | 10.9% | 13.4% | -4.77% |
| c1cnn(CC2CN(c3ncnc4ccsc34)CCO2)c1 (stereo unspecified) | -5.02% | 2.7% | 14.2% | -3.02% | -4.69% | 0.833% | 19.5% | 69.8% | 4.95% | 11% | 0.323% |
| Cc1cccc(C2(C(=O)NCCCn3cccn3)CC2)c1 | -2.92% | 19.2% | -1.18% | 14.6% | 2.94% | 17.3% | 10.5% | 8.26% | 3.23% | 15% | -6.34% |
| Cc1ccc(CN2CCC3(CC2)CC(c2cccnc2)CO3)s1 (stereo unspecified) | -5.83% | 5.41% | 1.22% | -3.96% | 0% | 7.08% | 4.65% | 0.622% | 8.91% | 11% | -2.92% |
| O=C(CCNC(=O)c1ccccc1N1CCOCC1)NC1CCCC1 | -4.31% | 16.4% | -6.31% | 6.63% | 4.76% | -0.798% | 13.1% | -7.41% | 8.33% | 21% | -9.11% |
| Cc1ncc(CN2Cc3ccccc3O[C@]3(CC[C@H](CO)CC3)C2)cn1 | -1.38% | 6.76% | 8.93% | 6.44% | -2.57% | 0.696% | 0.78% | 8.08% | 3.23% | 9.09% | -4.96% |
| CC(O)CN1CCN(Cc2cccc(C(=O)N(C)C)c2)CC1 (stereo unspecified) | -4.84% | -141% | -53.4% | 5.64% | 1.02% | -3.51% | -4.31% | 5.72% | 5.94% | 3.66% | 9.61% |
| Cc1ccc(C2CSCCN2C(=O)c2ccc(C(N)=O)cc2)o1 (stereo unspecified) | -2.99% | 5.41% | -7.52% | 13.6% | 1.47% | 20.6% | 10% | -21.9% | 4.3% | 11.1% | -2.9% |
| Cc1cc(C)c(CNC(=O)NCC(c2ccccc2)N(C)C)c(=O)[nH]1 (stereo unspecified) | -3.19% | -2.63% | -5.47% | 13.4% | 2.52% | 1.08% | -0.592% | 4% | 7.39% | 18.5% | -3.01% |
